Inconclusive results are not listed. Values without a mark were called inactive. Calls of active or inactive are those of the source. The call rests on the fitted dose curve; in most records, active means well fitted cell-killing curve with a large enough effect in the repeat runs; inconclusive means weak or mixed curves, or effect the other way; inactive means flat fitted curve, though single readings scatter.
On the % scale 0 is the no-effect control and ±100 the full control effect; potency means the concentration at half of the fitted maximal effect.

A short description of the experiment: cAMP Responsive Elements (CRE) small molecule antagonists, cell-based qHTS assay: qHTS cell viability counter screen (AID 2060913). Further: nearly all actives have a fitted effect of over 40% in size. To be noted: CRE-bla HEK293T viability, CellTiter-Glo luminescence, 5 h; series mostly up to 92.4 µM; viability change, negative = cytotoxic: at the top concentration. The text has this:
U.S. Tox21 Program National Center for Advancing Translational Sciences [NCATS] Division of Preclinical Innovation [DPI] U.S. Environmental Protection Agency [EPA] National Institutes of Environmental Health Sciences [NIEHS] National Toxicology Program [NTP] U.S. Food and Drug Administration [FDA] Tox21 Assay Overview: CREB (cyclic-AMP Responsive Element Binding Protein) is a cellular transcription factor. It binds to certain DNA sequences called cAMP Responsive Elements (CRE) and regulates the transcription of the genes. […] This cell line can be used to find agonists/antagonists of the cyclic AMP signaling pathway. The activation of the report gene under culture conditions can be detected by fluorescence intensity. This cell line has been used to screen the Tox21 10K compound library to identify agonists that induce oxidative stress. The cytotoxicity of the Tox21 compound library against the CRE-bla cell line was tested in parallel by measuring the cell viability using CellTiter-Glo assay (Promega, Madison, WI) in the same wells.
Tox21 Assay Protocol Summary: CRE-bla Hek 293T cells were suspended in assay medium (DMEM containing 10% dialyzed FBS, 0.1 mM NEAA, 1 mM sodium pyruvate and 25 mM HEPES) and dispensed at 2,000 cells/4 uL /well into 1536-well black wall/clear bottom plates using a Multidrop Combi (ThermoFisher Scientific, Waltham, MA) dispenser. After the assay plates were incubated at 37 C/5% CO2 for 18 hrs, 23 nL of compounds dissolved in DMSO, positive controls or DMSO only was transferred to the assay plate by a pintool workstation (Kalypsys, San Diego, CA), followed by addition of 1 uL of 1.25uM NKH477 (0.25 uM as final concentration) in assay medium using a Flying Reagent Dispenser (Aurora Discovery, San Diego, CA). The plates were incubated at 37 C and 5% CO2 for 3 hrs. Then 1 uL of LiveBLAzer B/G FRET substrate (Invitrogen, Carlsbad, CA) was added to each well using Bioraptr Flying Reagent Dispenser (FRD, Aurora Discovery, San Diego, CA). The plates were incubated at room temperature for 2 h, then fluorescence intensities were measured using an Envision plate reader (PerkinElmer, Shelton, CT) at Excitation 405nm, Emission 460nm and 530nm. The % activity was determined from the ratio of 460nm/530nm. For cell viability readout that measures cytotoxicity, 4 uL /well of CellTiter-Glo reagent was added into the assay plates using Bioraptr FRD. After 30 min incubation at room temperature, the luminescence intensity in the assay plates was measured using a ViewLux (PerkinElmer, Shelton, CT) plate reader.
As for `O=S(O)CO`, the “viability change, negative = cytotoxic” value was 4.06%. On to `CC(=O)O[C@@]12CO[C@@H]1C[C@H](O)[C@@]1(C)C(=O)[C@H](O)C3=C(C)[C@@H](OC(=O)[C@H](O)[C@@H](NC(=O)OC(C)(C)C)c4ccccc4)C[C@@](O)([C@@H](OC(=O)c4ccccc4)[C@H]21)C3(C)C`, for which the “viability change, negative = cytotoxic” value was -1.9% [at 42.5 µM]. With `O=C(O)Cn1c(C(=O)Nc2nc(-c3ccccc3Cl)cs2)cc2ccccc21`, the “viability change, negative = cytotoxic” value was 0% [at 42.5 µM]. Turning to `CCCN(CCC)C(=O)SCC`, the Potency result was “inactive”. Turning to `CCC(C)(Oc1ccc(C2(c3ccc(OC(C)(CC)C(=O)O)cc3)CCCCC2)cc1)C(=O)O` (stereo not given), the “viability change, negative = cytotoxic” value was 3.75% [at 42.5 µM]. On the same count and under the same terms, to `C[Si](C)O[Si](C)(C)O[Si](C)(C)O[Si](C)C` belongs -0.106%. On to `Nc1ccn(C2CO[C@H](CO)O2)c(=O)n1` (stereo not given in full), for which the “viability change, negative = cytotoxic” value is -2.87% [at 42.5 µM]. The same measure, in the same setting: to `CC(C)CC(=O)O` belongs 16.1%; to `CC1(C)OC(=O)Nc2ccc(Br)cc21`, 1.28% [at 42.5 µM]; to `O=C1NCCN1`, 0.736%. Turning to `OCC1(CO)COCOC1`, the “viability change, negative = cytotoxic” value was -5.53%. As to `c1cc[nH]c1`, the “viability change, negative = cytotoxic” value is 3.26%. For the compound `O=C(O)CCCCC1CCSS1` (stereo not given), the Potency entry is “inactive”. As to `O=c1[nH]cnc2c1ncn2[C@@H]1O[C@H](CO)[C@@H](O)[C@H]1O`, the “viability change, negative = cytotoxic” value was 8.88% [at 42.5 µM]. For the compound `C=CC(=O)NC(C)(C)C`, the “viability change, negative = cytotoxic” value is 2.32%. Same read-out and setting: to `CC1(C)C(=O)N(CO)C(=O)N1CO` belongs 0.139%. In the case of `Nc1c2ccccc2nc2ccccc12`, the Potency entry was “inactive”. For `CCCCN`, the “viability change, negative = cytotoxic” value was 5.1% [at 42.5 µM].

On to `c1cnccn1`, for which the “viability change, negative = cytotoxic” value is 5.56%. Still for that read-out and setting: to `CSc1nc(NC2CC2)nc(NC(C)(C)C)n1` belongs -10.2%. For `O=C1OC2(c3cc(Br)c(O)c(Br)c3Oc3c2cc(Br)c(O)c3Br)c2c(Cl)c(Cl)c(Cl)c(Cl)c21`, the Potency entry was “inactive”. As to `c1coc(Cn2cccc2)c1`, the “viability change, negative = cytotoxic” value was 18%. As to `C=C(C)[C@@H]1CC=C(C)CC1`, the “viability change, negative = cytotoxic” value is -0.287%. For `CCCCCCC1CCCC(=O)O1` (stereo not given), the “viability change, negative = cytotoxic” value is -6.17%.

Take `Nc1cc(-c2ccncc2)c[nH]c1=O`: the Potency result is “inactive”.

On to `C=C(C)C(=O)OCC(C)O` (stereo not given), for which the Potency result was “inactive”.

With `Cc1cccc(N(C)C)c1`, the “viability change, negative = cytotoxic” value is 3.33%. Turning to `O=C(c1ccccc1)c1cccc(O)c1`, the “viability change, negative = cytotoxic” value is 0.102%. As to `Cc1nc2ccc(Cl)cc2[nH]1`, the “viability change, negative = cytotoxic” value was 1.65%. Still for that read-out and setting: to `COc1cc(N)c(Cl)cc1C(=O)NC1CCN(Cc2ccccc2)CC1` belongs 1.34% [at 42.5 µM]; to `CC(C)CCOC(=O)c1ccccc1`, 5.98%. With `CCCCCCOC(=O)CC`, the “viability change, negative = cytotoxic” value was 0.721%. Turning to `CCC(CO)(CO)CO`, the “viability change, negative = cytotoxic” value was 8.14%.

On to `CCCC(C)C`, for which the “viability change, negative = cytotoxic” value was -18.5%. With `C=C(C)CCCC(C)CCO` (stereo not given), the “viability change, negative = cytotoxic” value is 0.132%. `COc1nc(N)nc2nc[nH]c12`: the “viability change, negative = cytotoxic” value was 14.2%. As to `N[C@@H](Cc1cc(I)c(Oc2ccc(O)c(I)c2)c(I)c1)C(=O)O`, the Potency result was “inactive”.

With `CCCOC(=O)C(C)O` (stereo not given), the “viability change, negative = cytotoxic” value is -8.76%.

Regarding `CC12CCC(CC1=O)C2(C)C` (stereo not given), the “viability change, negative = cytotoxic” value was 10.7%. Consider `C=CC(=O)OCC(CO)(COC(=O)C=C)COC(=O)C=C`, for which the Potency is 28.5 µM (active).

Source of the values: PubChem BioAssay (Tox21).
